Screening results from PubChem.
IMPase Li cell: qHTS Assay for Identifying the Cell-Membrane Permeable IMPase Inhibitors: Potentiation with Lithium; 210,000 tested, 0.35% active; Potency, µM (top dose mostly 59.4 µM), inactives show top-dose activity, negative = IMPase inhibition, actives largely listed as inhibitors; CHO-M1 cells, IP1 TR-FRET (IP-One), carbachol + lithium; active means well fitted curve in the direction sought with a large enough effect; inconclusive means small, poorly fitted or top-dose-only effect, or another doubt; inactive means no such curve, though single readings can be large; an effect the other way counts as inactive or inconclusive;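 further: IP1 builds up when IMPase is blocked and the TR-FRET signal falls; potency means the concentration at half of the fitted maximal effect; plate controls were basal vehicle for no effect and high inhibitor control for full effect; nearly all actives have a fitted effect of over 50% in size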
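CHO cells stably expressing M1 receptor (2000/well, cultured 16–30 h) treated 30 min at 37C with compound plus low lithium. Cytosolic IP1 by TR-FRET (665/620 ratio and 620 channel) after 10 min lysis; AC50 by Hill fit.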
ALDH1A1 inh: qHTS Assay for Inhibitors of Aldehyde Dehydrogenase 1 (ALDH1A1) | Aldehyde dehydrogenase 1A1 (Homo sapiens), P00352 | Purified ALDH1A1, NADH fluorescence, propionaldehyde substrate | Potency, µM (highest dose often 75.3 µM), inactives show at the highest dose activity, negative = inhibition, usual class: inhibitors | 220,000 tested, 7.3% active;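 further: potency means the concentration at half of the fitted maximal effect; plate controls were no enzyme wells and a reference inhibitor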
HPGD inh: qHTS Assay for Inhibitors of HPGD (15-Hydroxyprostaglandin Dehydrogenase). purified HPGD, NADH fluorescence kinetic, PGE2 substrate. Potency, µM, without a hit: at the highest dose activity change, negative = inhibition, actives largely listed as inhibitors. 150,000 tested, 4.3% active. AID 894, 2007; further: potency means the concentration at half of the fitted maximal effect
Target sequence (P15428 whole entry, looked up): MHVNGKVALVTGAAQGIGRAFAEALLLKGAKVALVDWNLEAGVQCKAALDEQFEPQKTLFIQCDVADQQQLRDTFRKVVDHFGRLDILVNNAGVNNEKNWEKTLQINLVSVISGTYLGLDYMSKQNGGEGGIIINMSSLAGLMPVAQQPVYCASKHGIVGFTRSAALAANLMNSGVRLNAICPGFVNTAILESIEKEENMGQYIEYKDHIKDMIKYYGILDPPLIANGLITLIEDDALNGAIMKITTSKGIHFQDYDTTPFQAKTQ
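NADH formation kinetics: reaction with 30 uM PGE2 and 1 mM NAD+ (final), 20 nM enzyme, Tris-HCl pH 8 with Tween 20, after 15 min compound preincubation at room temperature. Fluorescence change, last versus first of five reads.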
IMPase inh: qHTS Assay for Identifying the Cell-Membrane Permeable IMPase Inhibitors | Inositol monophosphatase 1 (Rattus norvegicus), P97697 | CHO-M1 cells, IP1 accumulation, HTRF TR-FRET ratio | inhibition (IP1 accumulation), % at 46.1 µM | 120,000 tested, under 10 active; active means well fitted curve in the direction sought with a large enough effect in the signal ratio, not every such curve was filed as active; inconclusive means small, poorly fitted or top-dose-only effect, or a change in a side signal; inactive means no such curve, though single readings can be large or run the other way; the % refers to the signal ratio;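 further: cells stimulated with carbachol in lithium chloride buffer; plate controls were DMSO basal wells for no effect and reference inhibitor wells for full effect; higher means more IMPase inhibition seen as more IP1 and lower FRET ratio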
Target sequence (P97697 whole entry, looked up): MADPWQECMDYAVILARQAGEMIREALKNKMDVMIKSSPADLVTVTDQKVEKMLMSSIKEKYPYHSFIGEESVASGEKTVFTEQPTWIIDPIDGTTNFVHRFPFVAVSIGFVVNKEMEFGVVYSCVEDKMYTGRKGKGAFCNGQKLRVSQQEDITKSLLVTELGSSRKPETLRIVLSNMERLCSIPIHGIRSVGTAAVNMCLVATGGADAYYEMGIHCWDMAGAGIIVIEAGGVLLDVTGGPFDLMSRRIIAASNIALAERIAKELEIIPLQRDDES
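The IP-One HTRF competitive assay in carbachol-stimulated CHO-M1 cells quantifies cellular IP1. Compounds spanned up to 46 uM final, and activity is expressed as AC50 from concentration-response fits of the ratio and donor data.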
PNC inhibitor: High Content Assay for Compounds that inhibit the Assembly of the Perinucleolar Compartment. PC3M PTB-GFP, PNC prevalence imaging, 16 h; hits give low values. activity change (PNC), negative = inhibition, % at 10 µM. 140,000 tested, 3.1% active;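 active means readout at or below -70, meaning at least 70% loss of cells showing the perinucleolar compartment, a nuclear body marking cancer cells; inconclusive means readout between -30 and a set limit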;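 further: plate controls were DMSO wells for no effect and camptothecin positive control wells for full effect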
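Compounds are pinned in duplicate onto adhered PC3M cells stably expressing GFP-tagged PTB and incubated 16 h at 37 C. Cells are then fixed, nuclei stained with Hoechst, and PNC-positive cells counted.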
12-hLO inh: qHTS Assay for Inhibitors of 12-hLO (12-human lipoxygenase) | purified 12-hLO, xylenol orange hydroperoxide absorbance | Potency, µM (titrated, usually from 57.1 µM), for inactives: at the highest dose activity change, negative = inhibition, most hits filed as inhibitors | 150,000 tested, 0.12% active; active means well fitted curve in the direction sought with a large enough effect; inconclusive means small, poorly fitted or top-dose-only effect, or another doubt; inactive means no such curve, though single readings can be large; an effect the other way counts as inactive or inconclusive; further: potency means the concentration at half of the fitted maximal effect; nearly all actives have a fitted effect of over 55% in size
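150 nM 12hLO, 25 mM Hepes pH 7.0 + 0.01% Triton X-100; cpd preinc 15 min RT; 40 uM arachidonic acid, 30 min RT; Fe-XO 30 min; A573/A405 ratio as read-out.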
Starred values were filed as active, the others as inactive; ? = inconclusive; . = not tested or not shown; [ ] = another dose, or the depositor's remark. Only some compounds are listed: those with a hit (about 11% of all), similar ones and a draw of the others. Unless noted, the call rests on the fitted dose curve; in most records, active means well fitted inhibition curve with a large enough effect (not every such curve was filed as active); inconclusive means small, poorly fitted or top-dose-only effect, or another doubt; inactive means no such curve, though single readings can be large or run the other way. Unless noted, on the % scale 0 is the no-effect control and ±100 the full control effect.

SMILES	IMPase Li cell	ALDH1A1 inh	HPGD inh	IMPase inh	PNC inhibitor	12-hLO inh
CC(=O)c1ccc(CCCCCCCCCC(=O)O)s1	?	19.7%	-16.9%	?	30.7	-7.9%
COc1ccc(NC(=O)CNS(=O)(=O)c2ccc(Cl)cc2)cc1OC	-8.0%	7.7%	-1.8%	.	-113.8*	0.6%
COc1ccc(C(=O)NN2C(=O)C3C4C=CC(O4)C3C2=O)cc1 (stereo not drawn)	6.9%[38.3 µM]	7.94µM*	4.3%	0.3	-0.2	-3.9%
COCC(=O)Nc1nnc(C2CCCCC2)s1	13.2%[38.3 µM]	?	-13.9%	9.7	?	15.1%
O=C(O)[C@H](C1NCCS1)N1C(=O)c2ccccc2C1=O (stereo partly drawn)	2.3%	-1.2%[13.5 µM]	-9.1%	.	.	.
OC(C#CCN1CCCC1)c1ccccc1 (stereo not drawn)	12.3%[38.3 µM]	?	-7.3%	9.5	-86.5*	-9.5%
O=C(O)/C=C/c1coc2ccccc2c1=O	-6.6%	7.5%	-2.5%	.	37.0	2.4%
COc1ccccc1CNc1nc(-c2ccoc2)nc2ccccc12	2.9%	?	.	.	.	.
COC(=O)C1=C(C(=O)OC)[C@@H]2N(C)c3ccc(OC)cc3[C@@]23C[C@@H](C(=O)OC)N(S(=O)(=O)c2ccc(C(F)(F)F)cc2)C3=N1	0.6%	9.1%[13.5 µM]	3.8%	.	.	-10.3%[11.4 µM]
CS(=O)(=O)N1CCC[C@@]2(CCN(Cc3nccs3)C2)C1	-0.1%	3.5%	-4.5%	.	.	3.0%
COc1ccc(NC(=O)C2CCC(CNc3c(N4CCC(C)CC4)c(=O)c3=O)CC2)cc1OC (stereo not drawn)	3.2%[38.3 µM]	-5.1%	?	2.2	16.4	3.0%
NS(=O)(=O)c1ccc(N=Nc2ccc(O)c(C(=O)O)c2)cc1	2.9%	?	-17.3%	.	.	-9.2%[11.4 µM]
COC(=O)/C(=C/c1ccco1)NC(=O)c1ccc(Br)o1	1.2%	20µM*	.	.	.	.
CC(C)(C)NC(=O)Cn1c(SCC(=O)N2CCCCCC2)nc2ccccc21	-3.2%[38.3 µM]	?	-17.6%	-1.1	-92.3*	-5.6%
S=C1NCCc2ccc(Cl)cc2C1c1ccccc1Cl (stereo not drawn)	14.1%	13.2%	-5.4%	-11.1	-100.0*	?
Cc1ccc2c(c1)C(=O)C(=O)N2CC(=O)OC(C)C	-4.6%[38.3 µM]	0.0794µM*	1.0%	-13.1	11.7	-3.0%
CCOC(=O)C1=C(N)N(c2cc(S(=O)(=O)N3CCOCC3)ccc2Cl)C(=O)C1	-1.4%	14.1µM*	.	.	.	.
CCOC(=O)N/N=C1/C[C@@H](O)[C@@H](O)[C@@H]2[C@@H]3C(=O)N(C(C)(C)C)C(=O)[C@H]3CC[C@H]12	.	-2.8%[13.5 µM]	.	.	.	.
Cn1c(NC(=O)/C=C/c2ccco2)cc(=O)n(C)c1=O	1.8%	?	-6.8%	.	-121.5*	-8.1%
Cc1ccc(N2C(=O)[C@@H]3[C@H](C2=O)C2c4ccccc4C=CN2[C@@H]3C(=O)c2ccco2)c(C)c1 (stereo partly drawn)	14.4%[38.3 µM]	7.94µM*	35.5µM*	6.5	?	-23.4%
Cc1ccc(-c2cn3cccnc3n2)cc1NC(=O)c1c(-c2ccccc2Cl)noc1C	-21.2%[38.3 µM]	?	?	-6.3	?	-2.2%
Clc1ccc(-n2cccc2CN2CCc3c([nH]c4ccccc34)C2c2ccccn2)nc1 (stereo not drawn)	25.8%	14.1µM*	.	.	.	.
O=C(Nc1ccc(OC(=O)c2cccnc2)cc1)c1cccnc1	8.0%[38.3 µM]	11.9%	-4.0%	9.0	60.6	6.2%
O=C(NCc1ccccn1)c1cccc(NS(=O)(=O)c2ccccc2F)c1	5.5%	1.26µM*	-3.6%	.	24.9	-3.5%
Cc1cc(C(=O)Nc2nnc(-c3ccccc3)s2)no1	-9.2%[38.3 µM]	-5.5%	-29.1%	1.8	-98.4*	0.3%
c1ccc(CSc2nnnn2-c2cccc3ccccc23)nc1	?	20µM*	-3.8%	-1.8	?	-8.7%
Cn1c(=O)c2c(nc(-n3ccnc3)n2Cc2ccccc2)n(C)c1=O	15.3%[38.3 µM]	10µM*	-14.1%	9.4	-9.1	-1.8%
